From PubChem BioAssay (NCI)
This is part of a sample that, as a whole, favours compounds with a hit. Of some 79,000 tested, about 15% had one in any assay. No stated cut-off is given here; in the data, active means growth inhibition above about 70%; inactive means the rest.

What was measured:
[1] = NCI Yeast Anticancer Drug Screen. Data for the rad50 strain (AID 155);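 further: 0% = growth of vehicle-only cultures of the same strain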; conditions: S. cerevisiae rad50 strain growth inhibition; at 50.0 µM; active compounds read high
Summary of the method: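 Relative growth inhibition (compound vs vehicle) was measured in yeast with a defined repair-gene alteration.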

[2] = NCI Yeast Anticancer Drug Screen. Data for the mec2-1 strain (AID 157); conditions: S. cerevisiae mec2-1 strain, at 50.0 µM, active compounds read high
Summary of the method: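 mec2-1 yeast strain, carrying an alteration in DNA damage repair or cell cycle control, was exposed to compounds; growth inhibition was measured relative to vehicle-treated controls.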

[3] = NCI Yeast Anticancer Drug Screen. Data for the sgs1 mgt1 strain (AID 161);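 further: 0% = growth of cultures given vehicle only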; conditions: S. cerevisiae sgs1 mgt1 strain, at 50.0 µM, active compounds read high
Summary of the method: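 Growth of a repair-deficient yeast mutant was monitored after compound treatment and expressed as inhibition relative to vehicle-treated cultures.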

[4] = NCI Yeast Anticancer Drug Screen. Data for the cln2 rad14 strain (AID 165);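 further: 0% = growth equal to vehicle treated cultures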; conditions: S. cerevisiae cln2 rad14 strain, at 50.0 µM, active compounds read high
Summary of the method: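 Yeast carrying cln2 and rad14 alterations (cell cycle control and DNA damage repair) were exposed to compounds. Growth inhibition was measured against vehicle-treated controls.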

[5] = NCI Yeast Anticancer Drug Screen. Data for the bub3 strain (AID 167); conditions: S. cerevisiae bub3 mutant strain, at 50.0 µM, active compounds read high
Summary of the method: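 Screening used yeast with an engineered genetic alteration affecting cell cycle control. Compound-exposed cultures were compared with vehicle cultures, and reduced growth was taken as inhibition.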

[6] = NCI Yeast Anticancer Drug Screen. Data for the mlh1 rad18 strain (AID 175); conditions: S. cerevisiae mlh1 rad18 strain growth inhibition; at 50.0 µM; active compounds read high
Summary of the method: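 Growth inhibition of the yeast strain was measured after compound exposure and expressed relative to vehicle-treated controls. The strain carries defined defects in DNA damage repair.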

Measured: growth inhibition

C[C@H]1C(=O)OCN1S(=O)(=O)C(C)(C)C
inactive: [1] -0.05% | [2] 25% | [3] 16.1% | [4] -1.8% | [5] 16.1% | [6] -2.95%

CC(=O)Nn1cnc(C(=N)C#N)c1N
inactive: [1] -27.1% | [2] -6.15% | [3] -6.15% | [4] 11.8% | [5] -0.75% | [6] -2.95%

CCC(C)CC(O)CC(C)C (centres undefined)
inactive: [1] 13.9% | [2] 8.85% | [3] 1.2% | [4] 12.7% | [5] 2.65% | [6] 13%

Cc1ccc(C(=O)O)c(C(=O)O)c1
inactive: [1] -11.2% | [2] -18.9% | [3] -18.4% | [4] -4.25% | [5] -17.1% | [6] 1.75%

O=[N+]([O-])c1cccc(N=Cc2ccc(Cl)cc2)c1
inactive: [1] -29.9% | [2] -17.8% | [3] -62.5% | [4] -0.7% | [5] -0.05% | [6] -11.1%

Cc1cnc2[nH]c(-c3ccc(Cl)cc3)cc(=O)c2c1
inactive: [1] -5.65% | [2] -21.6% | [3] -31.9% | [4] -31.4% | [5] -32% | [6] -52.1%

CC1(CO)CSC(Nc2ccc(F)cc2)=N1 (centres undefined)
inactive: [1] -7.4% | [2] -11.1% | [3] 14.8% | [4] 14.8% | [5] 2.4% | [6] 3.35%

COc1cc([N+](=O)[O-])cc2c1OC1(C=C2)Oc2ccccc2N1C (centres undefined)
inactive: [1] -36.1% | [2] -25.9% | [3] -16.3% | [4] -16.8% | [5] -22.9% | [6] -17.9%

N#Cc1c(-c2ccco2)cc(-c2ccc(N)cc2)[nH]c1=O
inactive: [1] -0.6% | [2] 4.7% | [3] 17.7% | [4] 15.8% | [5] -8.9% | [6] 6.9%

Nc1nc2c(=O)[nH]c(=O)[nH]c2n1C1OC(CO)C(O)C1O (centres undefined)
inactive: [1] 4.7% | [2] -3.9% | [3] 0.35% | [4] 4.9% | [5] 14.2% | [6] -6.1%

c1ccc2c(c1)CCCN2c1nc(N2CCCCC2)nc(N2CCOCC2)n1
inactive: [1] 12.9% | [2] -17.9% | [3] 22.6% | [4] 22.1% | [5] 11.6% | [6] 20.1%

CC(=O)c1ccccc1C
inactive: [1] -32.6% | [2] -69.5% | [3] -43.7% | [4] -1.25% | [5] -38.1% | [6] -22.3%

C[C@]12CC[C@@H]3c4cc(C=O)c(OCc5ccccc5)cc4CC[C@H]3[C@@H]1CCC2OCc1ccccc1 (some centres undefined)
inactive: [1] 12.4% | [2] -8.15% | [3] 0.45% | [4] 2.9% | [5] -2.65% | [6] -0.95%

CCOP(=O)(CCP(=O)(CCP(=O)(OCC)OCC)CCP(=O)(OCC)OCC)OCC
inactive: [1] -8.05% | [2] 2.5% | [3] -8.05% | [4] -30.2% | [5] -1.55% | [6] -9.2%

CCCOC1CC(C)C(O)C(C)C1 (centres undefined)
inactive: [1] 24.6% | [2] -4.15% | [3] 3.35% | [4] -10.8% | [5] -1.35% | [6] 15.5%

C#CN1C(=O)c2c(c(-c3ccccc3)c(-c3ccc(Oc4ccc(-c5c(-c6ccccc6)c6c(c(-c7ccccc7)c5-c5ccccc5)C(=O)N(C#C)C6=O)cc4)cc3)c(-c3ccccc3)c2-c2ccccc2)C1=O
inactive: [1] 7.25% | [2] 10.1% | [3] 1.9% | [4] 10.3% | [5] 1.4% | [6] 15.2%

CC(=O)OCCOc1ccc(C(C)(C)C)cc1
inactive: [1] 45% | [2] -18.4% | [3] 9.25% | [4] 32.5% | [5] 11.8% | [6] 15.2%

O=C(Nc1ccc(Cl)c(Cl)c1)OC1C=CS(=O)(=O)C1 (centres undefined)
inactive: [1] -7.9% | [2] -5.95% | [3] -12.3% | [4] 7.7% | [5] 3.5% | [6] -0.15%

CC(C/C=C(/C=O)C(C)CC(C)(C)C)CC(C)(C)C (centres undefined)
inactive: [1] 43.9% | [2] 20.2% | [3] 36.3% | [4] -24.1% | [5] 4.85% | [6] 61.8%

C=CC(C/C(C)=N/Nc1ccc([N+](=O)[O-])cc1[N+](=O)[O-])c1ccccc1 (centres undefined)
inactive: [1] -17.7% | [2] -4.85% | [3] -17.6% | [4] -54.4% | [5] -19.6% | [6] -8%

C=CCOc1c(C)cc(C(N)=O)cc1C
inactive: [1] 4.45% | [2] -6.85% | [3] 24.6% | [4] 18.9% | [5] 5.45% | [6] 51.4%

NC(=O)C(=CNC(=S)Nc1ccc(Cl)c(Cl)c1)C(N)=O
inactive: [1] 8.6% | [2] -3.75% | [3] 18.4% | [4] 27.3% | [5] 2.05% | [6] 3.9%

c1ccc(CCc2ccncc2)cc1
inactive: [1] -3.05% | [2] -22.6% | [3] -8.35% | [4] -26.5% | [5] 3.6% | [6] -13.3%

c1ccc(CNc2ncccn2)nc1
inactive: [1] 21.8% | [2] 7.45% | [3] 40.7% | [4] 7.35% | [5] -10% | [6] 11.4%

O=[N+]([O-])C(CO)(CO)c1ccccc1
inactive: [1] 25.3% | [2] 2.4% | [3] 6% | [4] 18.8% | [5] 3.55% | [6] 15.7%

O=C(CCCC(=O)N/N=C/c1cc(Cl)ccc1[N+](=O)[O-])N/N=C\c1cc(Cl)ccc1[N+](=O)[O-]
inactive: [1] 20.7% | [2] 12.1% | [3] 11.1% | [4] 10.7% | [5] -1.9% | [6] 7%

CCCCCCCCCCCCCCSc1ccc2ccccc2c1
inactive: [1] -9.15% | [2] 9.3% | [3] -2.7% | [4] -20.2% | [5] -8.65% | [6] -20.3%

CC(=O)OCOC(=O)CN(CC(=O)OCOC(C)=O)Cc1cc2c(cc1OC(C)=O)Oc1cc(OC(C)=O)c(CN(CC(=O)OCOC(C)=O)CC(=O)OCOC(C)=O)cc1C21OC(=O)c2ccccc21
inactive: [1] 14.1% | [2] 9.1% | [3] 15.2% | [4] 14.8% | [5] -5% | [6] 35.1%

CC(=O)NC(C=O)C(O)C(O)C(O)C(=O)O (centres undefined)
inactive: [1] 21.7% | [2] -11.4% | [3] 2.3% | [4] 23.1% | [5] 8% | [6] 10.5%

CC(C)CCC[C@@H](C)[C@H]1CC[C@H]2[C@@H]3CC=C4C[C@@H](Cl)CC[C@]4(C)[C@H]3CC[C@]12C
inactive: [1] -3.75% | [2] -13.8% | [3] -20% | [4] -2.8% | [5] -8.9% | [6] -0.35%

O=c1c2c3c(sc2nc2n1N=CN(c1ccc(Cl)cc1)C2)CCCC3
inactive: [1] 8.7% | [2] 6% | [3] 7.7% | [4] -5.45% | [5] -4.7% | [6] -32%

CC1COB(c2ccccc2)OCC(C)N1CNC(=O)C1=C(O)C2(O)C(O)=C3C(=O)C4C(O)=CC=CC4C(C)(O)C3CC2C(N(C)C)C1=O (centres undefined)
inactive: [1] -8.75% | [2] 33.2% | [3] 34.6% | [4] -16.6% | [5] -6.85% | [6] 38.6%

[Co].[O-]c1cccnc1C=Nc1ccccc1.[OH3+]
inactive: [1] 24.8% | [2] 31.6% | [3] 37.4% | [4] 30.9% | [5] 33.9% | [6] 21.9%

O=C(Nc1ccccn1)c1ccc([N+](=O)[O-])cc1
inactive: [1] 33% | [2] 7.95% | [3] 15.4% | [4] 5.45% | [5] -1.8% | [6] -2.4%

CC(=O)OCC12CC(c3ccoc3)OC3CCC4C(=O)OC(CC1C)C4(C)C32 (centres undefined)
inactive: [1] -19.4% | [2] -29.4% | [3] -18.6% | [4] 4.3% | [5] -23.9% | [6] -22.8%

CCOC(=O)CCC(=O)c1ccc2cc(OC)ccc2c1
inactive: [1] 5.55% | [2] 25.2% | [3] 11.8% | [4] -36% | [5] 34.9% | [6] 27.1%

Clc1ccc2c(c1)C1Oc3ccc(Cl)cc3C(O2)O1
inactive: [1] -5.5% | [2] -24.5% | [3] 1% | [4] -14.3% | [5] -6.4% | [6] -2.3%

CN(C)CC(/C(Cc1ccccc1)=N\NC(=S)NN)c1ccccc1 (centres undefined)
inactive: [1] 23.1% | [2] 9.55% | [3] 38.2% | [4] 21.4% | [5] -3.25% | [6] 13.7%

N#C[C@H]1CC2C=CC1C2 (some centres undefined)
inactive: [1] 12.2% | [2] -20% | [3] 0.7% | [4] 8.2% | [5] 0.8% | [6] 15.7%
